Assay [1] in a line: viability loss in pontine glioma line – cell-based, SU-DIPG-XXV, MIPE5.0, CellTiter-Glo, qHTS, dose response (AID 1347065; cut-off not given, nearly all actives have AC50 up to about 26 µM;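 note: cells exposed to compound for 48 hours before ATP readout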). Conditions: CellTiter-Glo ATP luminescence.
Assay [2] is described as follows: SU-DIPG-VI glioma cell viability, MIPE4.0 library, CellTiter-Glo luminescence, qHTS (AID 1347066; cut-off not given, nearly all actives have AC50 up to about 30 µM;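 note: cells exposed to compound for 48 hours before readout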). The following applies: CellTiter-Glo ATP luminescence. On the technique in general: Cellular ATP, detected with luciferase, serves as a proxy for viable cell number.
The nature of assay [3]: JHH-DIPG-1 glioma cell viability, MIPE5.0 library, CellTiter-Glo luminescence, qHTS (AID 1347067; cut-off not given, nearly all actives have AC50 up to about 26 µM;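 note: cells exposed to compound for 48 hours before readout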). Conditions: JHH-DIPG-1 glioma viability, CellTiter-Glo ATP luminescence.
Assay [4] is described as follows: SU-DIPG-XXV glioma cell viability, MIPE5.0 library, qHTS (AID 1347068; cut-off not given, nearly all actives have IC50 up to about 30 µM). A general note: In qHTS, concentration-response curves come from the screen itself.
Assay [5] can be described thus: survival rescue of mitochondrial mutant cells in low glucose, primary screen, MELAS cybrids, Rieske KO mouse fibroblasts, CellTiter-Glo (AID 1508586;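 active = mean z-score across replicates of 1.96 or higher in either the MELAS or the Rieske mutant cell line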;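 note: z relative to plate mean and SD of compound and empty wells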).
For assay [6], the target named is NAD(+) hydrolase SARM1 (Homo sapiens) (UniProt Q6SZW1). As to the kind of experiment: SARM1 TIR NADase inhibitors, cell lysate, NAD-Glo luminescence (AID 1508614;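 active = compound whose remaining NAD level is above about 45 nM, limit read from the data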;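 note: higher remaining NAD means stronger inhibition of SARM1 NADase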). The following applies: SAM-TIR HEK293T lysate NADase, at 1 µM, stronger effect = higher value.
Sequence of NAD(+) hydrolase SARM1 (Homo sapiens) (Q6SZW1 whole entry, looked up, the tested form may be a part): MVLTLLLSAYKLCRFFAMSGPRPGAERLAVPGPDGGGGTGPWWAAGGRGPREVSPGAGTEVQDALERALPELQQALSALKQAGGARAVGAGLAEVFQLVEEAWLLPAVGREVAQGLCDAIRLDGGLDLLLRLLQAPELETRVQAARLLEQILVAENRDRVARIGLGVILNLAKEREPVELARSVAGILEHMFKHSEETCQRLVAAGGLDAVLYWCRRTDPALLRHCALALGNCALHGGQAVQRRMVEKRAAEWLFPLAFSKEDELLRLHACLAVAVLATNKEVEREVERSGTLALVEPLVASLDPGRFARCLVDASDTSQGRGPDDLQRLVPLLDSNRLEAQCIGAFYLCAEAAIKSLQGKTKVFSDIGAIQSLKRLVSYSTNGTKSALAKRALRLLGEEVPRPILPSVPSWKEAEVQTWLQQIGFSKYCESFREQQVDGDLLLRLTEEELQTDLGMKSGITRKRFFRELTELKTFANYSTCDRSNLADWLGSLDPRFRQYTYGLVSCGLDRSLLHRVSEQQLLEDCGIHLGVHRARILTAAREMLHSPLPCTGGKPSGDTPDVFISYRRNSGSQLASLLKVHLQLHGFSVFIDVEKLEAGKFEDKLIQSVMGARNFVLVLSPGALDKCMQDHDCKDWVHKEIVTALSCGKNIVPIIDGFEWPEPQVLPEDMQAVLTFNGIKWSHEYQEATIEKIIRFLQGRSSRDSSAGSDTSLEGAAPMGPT
Assay [7] deals with Mitogen-activated protein kinase 7 (Homo sapiens) (UniProt Q13164). In words: ERK5 transactivation activators in reporter cells, primary screen, cell-based, HTS (AID 1508626;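 active = luciferase signal above three times the same-plate solvent-only control wells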;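 note: luciferase driven by Gal4-ERK5 fusion binding five Gal4 sites before minimal TATA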). Conditions: HeLa Gal4-ERK5 transactivation, 18 h, at 5 µM, stronger effect = higher value.
Sequence of Mitogen-activated protein kinase 7 (Homo sapiens) (Q13164 whole entry, looked up, the tested form may be a part): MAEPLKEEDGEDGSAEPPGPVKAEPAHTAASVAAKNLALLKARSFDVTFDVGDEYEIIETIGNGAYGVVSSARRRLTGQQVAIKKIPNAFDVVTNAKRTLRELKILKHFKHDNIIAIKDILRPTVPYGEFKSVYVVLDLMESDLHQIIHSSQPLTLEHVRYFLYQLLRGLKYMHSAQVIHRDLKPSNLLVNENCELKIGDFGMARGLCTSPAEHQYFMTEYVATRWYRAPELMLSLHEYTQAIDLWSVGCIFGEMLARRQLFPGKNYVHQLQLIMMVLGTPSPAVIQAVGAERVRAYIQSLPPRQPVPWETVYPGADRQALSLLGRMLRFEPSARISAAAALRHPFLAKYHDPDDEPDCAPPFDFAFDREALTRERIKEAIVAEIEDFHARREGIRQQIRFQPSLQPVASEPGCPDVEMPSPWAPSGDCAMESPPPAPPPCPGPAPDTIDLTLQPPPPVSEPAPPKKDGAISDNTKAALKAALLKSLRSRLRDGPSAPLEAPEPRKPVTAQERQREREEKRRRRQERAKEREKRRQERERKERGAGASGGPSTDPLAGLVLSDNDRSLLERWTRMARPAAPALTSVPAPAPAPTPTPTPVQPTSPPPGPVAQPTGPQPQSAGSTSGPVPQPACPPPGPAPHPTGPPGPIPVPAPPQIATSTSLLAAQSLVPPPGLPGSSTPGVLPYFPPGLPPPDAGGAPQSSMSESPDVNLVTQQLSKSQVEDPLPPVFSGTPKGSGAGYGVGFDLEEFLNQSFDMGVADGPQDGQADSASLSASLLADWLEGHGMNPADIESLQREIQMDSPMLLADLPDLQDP
A short description of assay [8]: viability rescue of complex I mutant cybrids, primary screen, cell-based, galactose medium, ATP luminescence (AID 1645843;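 active = z-score of at least 1.8 in each of two replicates, scored against plate mean and spread of sample wells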;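 note: positive z means more ATP and so rescue of galactose-driven cybrid death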). Conditions: complex I mutant cybrid cells, 72 h, stronger effect = higher value.
A short description of assay [9]: phospholipid biosynthesis inhibitors in animal cells, primary screen, cell-based, LOPAC library, screen 4 (AID 1347384; call rule not given here). The following applies: phospholipid biosynthesis inhibition screen, at 10 µM.
Assay [10] in a line: sensitizers of A549 cells to miR-34 induction, primary screen, imaging, A549 dox-inducible miR-34, nuclei and caspase counts (AID 1347080;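 active = compounds whose cell count with miR-34 switched on is under 0.7 times the count with it off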). The following applies: A549 miR-34 inducible, Hoechst nuclei count, 48 h.
A short description of assay [11]: LFS_MB_P medulloblastoma growth inhibition, cell-based, chromothripsis tumors, cisplatin or BGB combos (AID 1671449).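 Note: cells exposed for 96 hours; 0% = vehicle DMSO and 100% = killing by high DMSO.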 The following applies: LFS_MB_P medulloblastoma cells.
Assay [12] can be described thus: HDN33 neuroblastoma growth inhibition, cell-based, chromothripsis tumors, cisplatin or BGB combos (AID 1671450).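 Note: cells exposed to compound for four days; 0% = vehicle DMSO and 100% = cell killing by high DMSO.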 Conditions: HDN33 neuroblastoma cells, stronger effect = higher value.
Assay [13] is described as follows: ICB984 medulloblastoma cell growth inhibition, synergistic combos for chromothripsis tumors, cisplatin or BGB combos (AID 1671451; call rule not given here;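 note: cells exposed for 96 hours before readout; 0% = vehicle DMSO and 100% = killing by high DMSO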). Conditions: ICB984 medulloblastoma cells, drug combinations, stronger effect = higher value.
Assay [14] in a line: LFS_MB_1R medulloblastoma cell growth inhibition, synergistic combos for chromothripsis tumors, cisplatin or BGB combos (AID 1671452).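 Note: cells exposed for 96 hours before readout.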 The following applies: LFS_MB_1R medulloblastoma cells, stronger effect = higher value.
Assay [15] is described as follows: HTB85 osteosarcoma cell growth inhibition, synergistic combos for chromothripsis tumors, BGB or cisplatin IC20 combos (AID 1671453).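 Note: cells exposed for 96 hours before readout; 0% = vehicle DMSO and 100% = high DMSO killing control.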 The following applies: HTB85 osteosarcoma cells, drug combinations, stronger effect = higher value.
Assay [16] in a line: CRL2098 osteosarcoma cell growth inhibition, synergistic combos for chromothripsis tumors, BGB or cisplatin IC20 combos (AID 1671454).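 Note: cells exposed for 96 h before readout; 0% = vehicle DMSO and 100% = killing by high DMSO.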 Conditions: CRL2098 osteosarcoma cells, drug combinations, stronger effect = higher value.
Assay [17] is described as follows: HD-MB03 medulloblastoma cell growth inhibition, synergistic combos for chromothripsis tumors, BGB or cisplatin IC20 combos (AID 1671455; in the data active = inhibition above about 83%;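 note: 0% = vehicle DMSO and 100% = high DMSO as cytotoxic control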). The following applies: HD-MB03 medulloblastoma cells, stronger effect = higher value.
Where [18] appears, read: MELAS cybrid survival, CellTiter-Glo 48 h, stronger effect = higher value.
[19] abbreviates: Rieske KO mouse fibroblast survival, CellTiter-Glo 72 h.
[20] abbreviates: measured here: combination with BGB IC40, at 0.05 µM.

Values joined by “and” are separate entries in the source; they are usually repeats but may differ in a detail not shown here. Equal values may be shown once. Inconclusive results are not listed. Active and inactive are the calls of the source. Cut-off read from the data, not from the text of the source, unless noted: active = inhibition above about 80%; inactive = the rest.

Broadly, the inhibition is the relative decrease from the control value, in per cent.

As for `CN1CCC(=C2c3ccccc3CCc3sccc32)CC1`, the molecule was called inactive in assay [1], in [2], in assay [3] and in assay [4]. For the same molecule, the z-score in assay [5] (setting [18]) was -0.441 (inactive) and -0.79 (inactive); in [5] (setting [19]), -0.11 and 0.709; in assay [8], -0.795 (inactive). In [6], the remaining NAD was 10 nM (inactive). Also, in [7], the luciferase signal is 76 AU (inactive).
As for `CC[N+](CC)(CC)CCOc1cccc(OCC[N+](CC)(CC)CC)c1OCC[N+](CC)(CC)CC`, the outcome in assay [1], in [2], in assay [3], in [4] and in assay [9] was inactive. In addition, the z-score in [5] (setting [18]) is -0.318 (inactive) and -0.405 (inactive) and -0.918 (inactive); in assay [5] (setting [19]), 0.619 and -0.334 and -0.59; in assay [8], 0.34 (inactive) and 0.415 (inactive). Moreover, the remaining NAD in assay [6] was 10 nM (inactive). Moreover, the luciferase signal in assay [7] was 216 AU (active).
With `S=P(N1CC1)(N1CC1)N1CC1`, the call in assay [1], in [2], in [3] and in assay [4] was inactive. Moreover, the fold change was 0.906 (inactive) in assay [10] (stronger effect = lower value, cell number ratio, induced over uninduced) and 2.37 in assay [10] (measured here: relative caspase fold change +Dox/-Dox). Also, the cell count was determined as 2790 in [10] (measured here: total cells with miR-34 induction, stronger effect = lower value) and 3080 in assay [10] (measured here: total cells without miR-34 induction). The remaining NAD in assay [6] was 10 nM (inactive). In [7], the luciferase signal was 40 AU (inactive). The inhibition in assay [11] (at 0.5 µM, stronger effect = higher value) was -23.2% (inactive) and -26.3% (inactive); in assay [11] (measured here: combination with BGB IC20, at 0.005 µM), 4.28% and -9.96%; in assay [11] (measured here: combination with BGB IC40, at 0.005 µM), -18.6% and -23.3%; in [11] (setting [20]) it was -9.26% and -20.5%; in assay [11] (measured here: combination with cisplatin, at 0.5 µM, stronger effect = higher value), -29.9% and -42.7%; in assay [11] (measured here: combination with cisplatin, at 5 µM, stronger effect = higher value), -29% and -10.5%. Moreover, the inhibition in assay [12] (BGB combo, at 5 µM) was 10.9% and 17%; in assay [12] (at 0.5 µM), -22.8% (inactive) and -4.61% (inactive); in assay [12] (cisplatin combo, at 5 µM) it was -33.8% and -6.48%; in assay [12] (measured here: with BGB IC20 combination, at 0.5 µM), -8.9% and -5.09%; in assay [12] (measured here: with cisplatin IC20 combination, at 0.5 µM) it was -36% and 8.65%; in assay [12] (single agent, at 5 µM) it was -17.8% and -15.5%. Further, the inhibition in assay [13] (BGB IC20 combo, at 0.005 µM) is -28.8% and -30.2%; in assay [13] (BGB IC40 combo, at 0.005 µM), -42.6% and -1.02%; in assay [13] (BGB IC40 combo, at 0.05 µM), -71.3% and -1.28%; in [13] (at 0.5 µM) it was -28.5% (inactive) and -18.4% (inactive); in assay [13] (cisplatin combo, at 0.05 µM), -78.1% and -1.28%; in [13] (cisplatin combo, at 0.5 µM), -36.2% and -27%. In addition, the inhibition is -39.5% and -6.98% in assay [13] (cisplatin combo, at 5 µM); -8.68% and -10.4% in assay [13] (measured here: 5 uM single agent, at 5 µM); -9.66% (inactive) and -3.23% (inactive) in [14] (at 0.5 µM); -28.2% and 8.25% in assay [14] (setting [20]); -26.8% and 11.1% in assay [14] (measured here: combination with cisplatin, at 0.5 µM); -75% and -8.13% in assay [14] (measured here: combination with cisplatin, at 5 µM). In addition, the inhibition in [15] (at 0.5 µM) is -27.7% (inactive) and -19.6% (inactive); in assay [15] (measured here: with BGB IC20, at 0.5 µM), -28% and -46.5%; in assay [15] (measured here: with BGB IC20, at 5 µM), 12.6% and 4.5%; in [15] (measured here: with cisplatin IC20, at 0.5 µM), -41.1% and -12.7%; in assay [15] (measured here: with cisplatin IC20, at 5 µM), -24.2% and -0.841%; in assay [15] (single agent, at 5 µM) it was -13.2% and -18.3%. In addition, the inhibition in assay [16] (at 0.5 µM) was -50.3% (inactive) and -34.6% (inactive); in assay [16] (measured here: combination with BGB at IC20, at 0.5 µM) it was -22.9% and -20.1%; in assay [16] (measured here: combination with cisplatin at IC20, at 0.5 µM) it was -36.2% and -49.4%; in assay [17] (at 0.5 µM), -12.6% (inactive) and -4.94% (inactive); in [17] (measured here: combo with BGB at IC20, at 0.5 µM), -12.8% and -2.1%; in assay [17] (measured here: combo with cisplatin at IC20, at 0.5 µM), -11.1% and -9.72%.

For the origin of these results see PubChem BioAssay.
